Assay [1] is described as follows: NCI Yeast Anticancer Drug Screen. Data for the rad50 strain (AID 155).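 Note: 0% = growth of vehicle-only cultures of the same strain.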 Particulars: S. cerevisiae rad50 strain growth inhibition, hits give high values. The method in brief: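 A DNA repair-deficient yeast mutant serves as the test organism; compound-induced growth inhibition is calculated against vehicle-treated cells.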
Assay [2] in a line: NCI Yeast Anticancer Drug Screen. Data for the mec2-1 strain (AID 157). Conditions: S. cerevisiae mec2-1 strain, hits give high values. In outline:
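Mutant yeast (mec2-1) grown with compound; growth inhibition relative to vehicle control reported.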

A short description of assay [3]: NCI Yeast Anticancer Drug Screen. Data for the sgs1 mgt1 strain (AID 161).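 Note: 0% = growth of cultures given vehicle only.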 Particulars: S. cerevisiae sgs1 mgt1 strain, hits give high values. The method in brief: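 Growth of a repair-deficient yeast mutant was monitored after compound treatment and expressed as inhibition relative to vehicle-treated cultures.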
Assay [4] can be described thus: NCI Yeast Anticancer Drug Screen. Data for the cln2 rad14 strain (AID 165).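 Note: 0% = growth equal to vehicle treated cultures.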 Conditions: S. cerevisiae cln2 rad14 strain, hits give high values. In outline: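 Readout is yeast growth inhibition versus vehicle-treated controls, using a strain with cln2 and rad14 alterations exposed to compound.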
The nature of assay [5]: NCI Yeast Anticancer Drug Screen. Data for the bub3 strain (AID 167). Particulars: S. cerevisiae bub3 mutant strain, hits give high values. In outline: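 Inhibition values come from growth of compound-treated mutant yeast normalised to vehicle-treated controls.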
A short description of assay [6]: NCI Yeast Anticancer Drug Screen. Data for the mlh1 rad18 strain (AID 175). Conditions: S. cerevisiae mlh1 rad18 strain growth inhibition, hits give high values. In outline: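 Genetically defined yeast (DNA repair-deficient) exposed to compounds; growth inhibition determined relative to vehicle.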
Setting [7] is: at 5.0 µM (retest, dose inferred, filed as 0.5).
[8] abbreviates: at 50.0 µM (retest, dose inferred, filed as 5.0).

Molecules are shown by their SMILES. Compounds without any hit were thinned out: in the full panel of roughly 79,000, 15% have a hit. Values without a mark were called inactive. Active and inactive are the calls of the source. Cut-off read from the data, not from the text of the source: active = growth inhibition above about 70%; inactive = the rest.

As to `S=C(C#Cc1ccccc1)Nc1ccccc1`, the growth inhibition in assay [1] (setting [7]) is -73%; in assay [1] (setting [8]) it was 87% (active); in assay [1] (at 50.0 µM), 99.3% (active); in assay [2] (setting [7]), -36%; in assay [2] (setting [8]) it was 97% (active); in assay [2] (at 50.0 µM), 99.4% (active). Besides, the growth inhibition in assay [3] (setting [7]) was -30%; in assay [3] (setting [8]), 96% (active); in assay [3] (at 50.0 µM), 96.7% (active); in assay [4] (setting [7]), -37%; in assay [4] (setting [8]), 94% (active); in assay [4] (at 50.0 µM) it was 99% (active). The growth inhibition in assay [5] (setting [7]) was -47%; in assay [5] (setting [8]) it was 96% (active); in assay [5] (at 50.0 µM), 99% (active); in assay [6] (setting [7]), -93%; in assay [6] (setting [8]), 94% (active); in assay [6] (at 50.0 µM), 99% (active).

In the case of `CCOC(=O)/C(=C\c1ccc(Cl)cc1)C(C)=O`, the growth inhibition in assay [1] (setting [7]) is 31%; in assay [1] (setting [8]), 98% (active); in assay [1] (at 50.0 µM) it was 93.2% (active); in assay [2] (setting [7]), 49%; in assay [2] (setting [8]), 99% (active); in assay [2] (at 50.0 µM), 94.5% (active). For the same molecule, the growth inhibition in assay [3] (setting [7]) is 33%; in assay [3] (setting [8]), 98% (active); in assay [3] (at 50.0 µM), 93.3% (active); in assay [4] (setting [7]), 29%; in assay [4] (setting [8]), 98% (active); in assay [4] (at 50.0 µM), 92% (active). Further, the growth inhibition in assay [5] (setting [7]) is 79% (active); in assay [5] (setting [8]) it was 99% (active); in assay [5] (at 50.0 µM), 92.2% (active); in assay [6] (setting [7]), 79% (active); in assay [6] (setting [8]) it was 98% (active); in assay [6] (at 50.0 µM), 91.5% (active).

With `O=C(Nc1ccccc1)c1ccc([N+](=O)[O-])o1`, the growth inhibition in assay [1] (setting [7]) is 12%; in assay [1] (setting [8]), 83% (active); in assay [1] (at 50.0 µM), 96.3% (active); in assay [2] (setting [7]), 3%; in assay [2] (setting [8]) it was 73% (active); in assay [2] (at 50.0 µM), 95.7% (active). Further, the growth inhibition was 9% in assay [3] (setting [7]); 82% (active) in assay [3] (setting [8]); 98.6% (active) in assay [3] (at 50.0 µM); -2% in assay [4] (setting [7]); 31% in assay [4] (setting [8]); 80.2% (active) in assay [4] (at 50.0 µM). Further, the growth inhibition is 2% in assay [5] (setting [7]); 79% (active) in assay [5] (setting [8]); 91.4% (active) in assay [5] (at 50.0 µM); 24% in assay [6] (setting [7]); 91% (active) in assay [6] (setting [8]); 98.5% (active) in assay [6] (at 50.0 µM).

Turning to `S=C(N/N=C/c1ccco1)NC12CC3CC(CC(C3)C1)C2`, the growth inhibition in assay [1] (setting [7]) was 29%; in assay [1] (setting [8]), 94% (active); in assay [1] (at 50.0 µM), 2.95%; in assay [2] (setting [7]), 24%; in assay [2] (setting [8]), 95% (active); in assay [2] (at 50.0 µM) it was 8.05%. Also, the growth inhibition is 76% (active) in assay [3] (setting [7]); 96% (active) in assay [3] (setting [8]); 10.9% in assay [3] (at 50.0 µM); 51% in assay [4] (setting [7]); 91% (active) in assay [4] (setting [8]); -0.25% in assay [4] (at 50.0 µM). The growth inhibition was 71% (active) in assay [5] (setting [7]); 93% (active) in assay [5] (setting [8]); 13.4% in assay [5] (at 50.0 µM); 47% in assay [6] (setting [7]); 94% (active) in assay [6] (setting [8]); 26.2% in assay [6] (at 50.0 µM).

Consider `Oc1ccc(/C=N/NC(=S)NC2CC3CC2C2C=CCC32)c(O)c1` (stereo not given), for which the growth inhibition in assay [1] (setting [7]) is 46%; in assay [1] (setting [8]), 96% (active); in assay [1] (at 50.0 µM), 87.8% (active); in assay [2] (setting [7]) it was 33%; in assay [2] (setting [8]), 97% (active); in assay [2] (at 50.0 µM), 90.8% (active). The growth inhibition in assay [3] (setting [7]) is 49%; in assay [3] (setting [8]), 98% (active); in assay [3] (at 50.0 µM), 92.5% (active); in assay [4] (setting [7]), 26%; in assay [4] (setting [8]) it was 98% (active); in assay [4] (at 50.0 µM), 89.3% (active). For the same molecule, the growth inhibition in assay [5] (setting [7]) was 28%; in assay [5] (setting [8]), 52%; in assay [5] (at 50.0 µM), 90.3% (active); in assay [6] (setting [7]) it was 65%; in assay [6] (setting [8]) it was 96% (active); in assay [6] (at 50.0 µM), 90% (active).

With `Cc1ccc(SSCCCCS(=O)O)cc1`, the growth inhibition in assay [1] (setting [7]) was -2%; in assay [1] (setting [8]), 33%; in assay [1] (at 50.0 µM), 65.7%; in assay [2] (setting [7]), 4%; in assay [2] (setting [8]), 85% (active); in assay [2] (at 50.0 µM) it was 62.2%. The growth inhibition is 5% in assay [3] (setting [7]); 91% (active) in assay [3] (setting [8]); 82.8% (active) in assay [3] (at 50.0 µM); -5% in assay [4] (setting [7]); 64% in assay [4] (setting [8]); 84.9% (active) in assay [4] (at 50.0 µM). Besides, the growth inhibition in assay [5] (setting [7]) was 13%; in assay [5] (setting [8]) it was 88% (active); in assay [5] (at 50.0 µM), 80.3% (active); in assay [6] (setting [7]), 1%; in assay [6] (setting [8]) it was 80% (active); in assay [6] (at 50.0 µM) it was 91.8% (active).

In the case of `C#CC[N+](CC)(CC)CCNC(=O)CCCCCCCCCCCCCCC`, the growth inhibition is 97% (active) in assay [1] (setting [7]); 99% (active) in assay [1] (setting [8]); 99.5% (active) in assay [1] (at 50.0 µM); 81% (active) in assay [2] (setting [7]); 99% (active) in assay [2] (setting [8]); 99.7% (active) in assay [2] (at 50.0 µM). The growth inhibition in assay [3] (setting [7]) was 98% (active); in assay [3] (setting [8]), 100% (active); in assay [3] (at 50.0 µM), 99.6% (active); in assay [4] (setting [7]), 51%; in assay [4] (setting [8]), 99% (active); in assay [4] (at 50.0 µM), 98.8% (active). Further, the growth inhibition in assay [5] (setting [7]) was 92% (active); in assay [5] (setting [8]), 99% (active); in assay [5] (at 50.0 µM), 99.6% (active); in assay [6] (setting [7]), 49%; in assay [6] (setting [8]), 99% (active); in assay [6] (at 50.0 µM) it was 99.5% (active).

Turning to `c1ccc(Nc2cccc3ccccc23)cc1`, the growth inhibition was -4% in assay [1] (setting [7]); 95% (active) in assay [1] (setting [8]); 94.8% (active) in assay [1] (at 50.0 µM); -5% in assay [2] (setting [7]); 81% (active) in assay [2] (setting [8]); 96.2% (active) in assay [2] (at 50.0 µM). Moreover, the growth inhibition was -3% in assay [3] (setting [7]); 62% in assay [3] (setting [8]); 95.8% (active) in assay [3] (at 50.0 µM); -1% in assay [4] (setting [7]); 32% in assay [4] (setting [8]); 95.1% (active) in assay [4] (at 50.0 µM). Moreover, the growth inhibition in assay [5] (setting [7]) is 43%; in assay [5] (setting [8]) it was 95% (active); in assay [5] (at 50.0 µM) it was 91.5% (active); in assay [6] (setting [7]), -1%; in assay [6] (setting [8]), 88% (active); in assay [6] (at 50.0 µM) it was 95.5% (active).

`BrCc1ccccc1C[P+](c1ccccc1)(c1ccccc1)c1ccccc1`: the growth inhibition in assay [1] (setting [7]) was 55%; in assay [1] (setting [8]), 98% (active); in assay [1] (at 50.0 µM), 89.5% (active); in assay [2] (setting [7]), 52%; in assay [2] (setting [8]) it was 99% (active); in assay [2] (at 50.0 µM), 90.7% (active). Also, the growth inhibition in assay [3] (setting [7]) is 54%; in assay [3] (setting [8]), 99% (active); in assay [3] (at 50.0 µM), 85.5% (active); in assay [4] (setting [7]) it was 25%; in assay [4] (setting [8]) it was 97% (active); in assay [4] (at 50.0 µM) it was 82.3% (active). The growth inhibition in assay [5] (setting [7]) was 47%; in assay [5] (setting [8]), 98% (active); in assay [5] (at 50.0 µM) it was 89.7% (active); in assay [6] (setting [7]) it was 69%; in assay [6] (setting [8]), 98% (active); in assay [6] (at 50.0 µM), 88.2% (active).

For `CC(C)C(Sc1nc(-c2ccccc2)c(-c2ccccc2)[nH]1)C(=O)NN` (stereo not given), the growth inhibition in assay [1] (setting [7]) is -7%; in assay [1] (setting [8]), 91% (active); in assay [1] (at 50.0 µM), 90.2% (active); in assay [2] (setting [7]), -36%; in assay [2] (setting [8]), 96% (active); in assay [2] (at 50.0 µM), 33.4%. The growth inhibition is -3% in assay [3] (setting [7]); 94% (active) in assay [3] (setting [8]); 91.5% (active) in assay [3] (at 50.0 µM); 17% in assay [4] (setting [7]); 98% (active) in assay [4] (setting [8]); 90% (active) in assay [4] (at 50.0 µM). The growth inhibition in assay [5] (setting [7]) is 29%; in assay [5] (setting [8]) it was 98% (active); in assay [5] (at 50.0 µM) it was 89% (active); in assay [6] (setting [7]), -11%; in assay [6] (setting [8]), 96% (active); in assay [6] (at 50.0 µM), 89.4% (active).

Source of the values: PubChem BioAssay (NCI).
